# Measured values from PubChem BioAssay.
# Calls of active or inactive are those of the source.
# Legend:
# [1] = binders of probe aFSTL3 on microarray, primary screen, stem cell growth factor project, biochemical, small-molecule microarray, fluorescence 635/667 (AID 1064); conditions: higher = more signal;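 also: measures binding of the biotinylated anti-FSTL3 antibody to printed compounds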
# [2] = binders from COS7 lysate, DM2A8 probe, primary screen, torsin A project, cell lysate, small-molecule microarray, fluorescence 635/667 (AID 1065); conditions: higher = more signal, COS7 lysate expressing mutant human TOR1A
# [3] = binders of probe aFGF2 on microarray, primary screen, stem cell growth factor project, biochemical, small-molecule microarray, fluorescence 635/667 (AID 1067); conditions: higher = more signal;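 also: measures binding of biotinylated aFGF2 protein to printed compounds on slides; z-score merges feature fluorescence and signal-to-noise across triplicate slides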
# [4] = binders of probe aFGF10 on microarray, primary screen, stem cell growth factor project, biochemical, small-molecule microarray, fluorescence 635/667 (AID 1071); conditions: higher = more signal;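 also: score merges 667 nm spot intensity and signal to noise from triplicate slides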
# [5] = biological target: Neurogenic locus notch homolog protein 2 (Homo sapiens) (UniProt Q04721); test: Notch2 binders on small-molecule microarrays, primary screen, biochemical, small-molecule microarray, 635 nm fluorescence, stem cell growth factors (AID 1073); conditions: Notch2 binding, higher = more signal
# [6] = biological target: Pro-neuregulin-1, membrane-bound isoform (Homo sapiens) (UniProt Q02297); test: NRG1 binders on small-molecule microarrays, primary screen, psychiatric disease protein project, biochemical, small-molecule microarray, fluorescence 635/667 (AID 1075); conditions: NRG1 binding, 635 nm fluorescence, higher = more signal;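 also: score combines 667 nm spot fluorescence with signal to noise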
# [7] = test system: Neuregulin-1 EGF-like domain; test: binders of neuregulin-1 EGF-like domain, primary screen, biochemical, small-molecule microarray, 635 nm fluorescence (AID 1081); conditions: small-molecule microarray binding, higher = more signal;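 also: binding of the protein to compounds printed on small-molecule microarray slides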
# [8] = FRG1 promoter luciferase signal modulators, primary screen, FRG1 inhibition for FSHD, cell-based, C2C12 myotubes, firefly/Renilla luciferase, luminescence (AID 1084); conditions: higher = more signal, called active from +8 up or from −8 down
# [9] = binders of probe aFST on microarray, primary screen, stem cell growth factor project, biochemical, small-molecule microarray, fluorescence 635/667 (AID 1086); conditions: higher = more signal;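 also: score merges 667 nm fluorescence with signal-to-noise of each printed compound spot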
# [10] = binders of probe aHhip on microarray, primary screen, stem cell growth factor project, biochemical, small-molecule microarray, fluorescence 635/667 (AID 1087); conditions: higher = more signal;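 also: score merges spot fluorescence at 667nm with spot signal to noise ratio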
# Chain of Pro-neuregulin-1, membrane-bound isoform (Homo sapiens) (Q02297 whole entry, looked up, the tested form may be a part, canonical isoform): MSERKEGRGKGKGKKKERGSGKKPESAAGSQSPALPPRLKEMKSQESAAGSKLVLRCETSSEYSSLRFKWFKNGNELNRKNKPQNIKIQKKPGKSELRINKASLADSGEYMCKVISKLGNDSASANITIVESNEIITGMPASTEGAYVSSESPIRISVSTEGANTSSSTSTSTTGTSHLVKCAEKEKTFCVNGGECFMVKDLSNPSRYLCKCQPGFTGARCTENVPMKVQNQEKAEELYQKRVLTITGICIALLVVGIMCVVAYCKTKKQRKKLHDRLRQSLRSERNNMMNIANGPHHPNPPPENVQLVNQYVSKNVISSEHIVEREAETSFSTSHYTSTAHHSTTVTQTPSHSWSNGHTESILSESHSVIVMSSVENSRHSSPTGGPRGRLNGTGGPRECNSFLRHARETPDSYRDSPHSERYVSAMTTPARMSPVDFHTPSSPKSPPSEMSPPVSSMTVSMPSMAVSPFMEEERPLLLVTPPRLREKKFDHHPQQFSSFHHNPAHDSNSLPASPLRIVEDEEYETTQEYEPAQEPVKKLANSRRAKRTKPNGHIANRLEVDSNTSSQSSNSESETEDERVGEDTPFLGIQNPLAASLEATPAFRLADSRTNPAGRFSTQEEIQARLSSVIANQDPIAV
# Chain of Neurogenic locus notch homolog protein 2 (Homo sapiens) (Q04721 whole entry, looked up, canonical isoform): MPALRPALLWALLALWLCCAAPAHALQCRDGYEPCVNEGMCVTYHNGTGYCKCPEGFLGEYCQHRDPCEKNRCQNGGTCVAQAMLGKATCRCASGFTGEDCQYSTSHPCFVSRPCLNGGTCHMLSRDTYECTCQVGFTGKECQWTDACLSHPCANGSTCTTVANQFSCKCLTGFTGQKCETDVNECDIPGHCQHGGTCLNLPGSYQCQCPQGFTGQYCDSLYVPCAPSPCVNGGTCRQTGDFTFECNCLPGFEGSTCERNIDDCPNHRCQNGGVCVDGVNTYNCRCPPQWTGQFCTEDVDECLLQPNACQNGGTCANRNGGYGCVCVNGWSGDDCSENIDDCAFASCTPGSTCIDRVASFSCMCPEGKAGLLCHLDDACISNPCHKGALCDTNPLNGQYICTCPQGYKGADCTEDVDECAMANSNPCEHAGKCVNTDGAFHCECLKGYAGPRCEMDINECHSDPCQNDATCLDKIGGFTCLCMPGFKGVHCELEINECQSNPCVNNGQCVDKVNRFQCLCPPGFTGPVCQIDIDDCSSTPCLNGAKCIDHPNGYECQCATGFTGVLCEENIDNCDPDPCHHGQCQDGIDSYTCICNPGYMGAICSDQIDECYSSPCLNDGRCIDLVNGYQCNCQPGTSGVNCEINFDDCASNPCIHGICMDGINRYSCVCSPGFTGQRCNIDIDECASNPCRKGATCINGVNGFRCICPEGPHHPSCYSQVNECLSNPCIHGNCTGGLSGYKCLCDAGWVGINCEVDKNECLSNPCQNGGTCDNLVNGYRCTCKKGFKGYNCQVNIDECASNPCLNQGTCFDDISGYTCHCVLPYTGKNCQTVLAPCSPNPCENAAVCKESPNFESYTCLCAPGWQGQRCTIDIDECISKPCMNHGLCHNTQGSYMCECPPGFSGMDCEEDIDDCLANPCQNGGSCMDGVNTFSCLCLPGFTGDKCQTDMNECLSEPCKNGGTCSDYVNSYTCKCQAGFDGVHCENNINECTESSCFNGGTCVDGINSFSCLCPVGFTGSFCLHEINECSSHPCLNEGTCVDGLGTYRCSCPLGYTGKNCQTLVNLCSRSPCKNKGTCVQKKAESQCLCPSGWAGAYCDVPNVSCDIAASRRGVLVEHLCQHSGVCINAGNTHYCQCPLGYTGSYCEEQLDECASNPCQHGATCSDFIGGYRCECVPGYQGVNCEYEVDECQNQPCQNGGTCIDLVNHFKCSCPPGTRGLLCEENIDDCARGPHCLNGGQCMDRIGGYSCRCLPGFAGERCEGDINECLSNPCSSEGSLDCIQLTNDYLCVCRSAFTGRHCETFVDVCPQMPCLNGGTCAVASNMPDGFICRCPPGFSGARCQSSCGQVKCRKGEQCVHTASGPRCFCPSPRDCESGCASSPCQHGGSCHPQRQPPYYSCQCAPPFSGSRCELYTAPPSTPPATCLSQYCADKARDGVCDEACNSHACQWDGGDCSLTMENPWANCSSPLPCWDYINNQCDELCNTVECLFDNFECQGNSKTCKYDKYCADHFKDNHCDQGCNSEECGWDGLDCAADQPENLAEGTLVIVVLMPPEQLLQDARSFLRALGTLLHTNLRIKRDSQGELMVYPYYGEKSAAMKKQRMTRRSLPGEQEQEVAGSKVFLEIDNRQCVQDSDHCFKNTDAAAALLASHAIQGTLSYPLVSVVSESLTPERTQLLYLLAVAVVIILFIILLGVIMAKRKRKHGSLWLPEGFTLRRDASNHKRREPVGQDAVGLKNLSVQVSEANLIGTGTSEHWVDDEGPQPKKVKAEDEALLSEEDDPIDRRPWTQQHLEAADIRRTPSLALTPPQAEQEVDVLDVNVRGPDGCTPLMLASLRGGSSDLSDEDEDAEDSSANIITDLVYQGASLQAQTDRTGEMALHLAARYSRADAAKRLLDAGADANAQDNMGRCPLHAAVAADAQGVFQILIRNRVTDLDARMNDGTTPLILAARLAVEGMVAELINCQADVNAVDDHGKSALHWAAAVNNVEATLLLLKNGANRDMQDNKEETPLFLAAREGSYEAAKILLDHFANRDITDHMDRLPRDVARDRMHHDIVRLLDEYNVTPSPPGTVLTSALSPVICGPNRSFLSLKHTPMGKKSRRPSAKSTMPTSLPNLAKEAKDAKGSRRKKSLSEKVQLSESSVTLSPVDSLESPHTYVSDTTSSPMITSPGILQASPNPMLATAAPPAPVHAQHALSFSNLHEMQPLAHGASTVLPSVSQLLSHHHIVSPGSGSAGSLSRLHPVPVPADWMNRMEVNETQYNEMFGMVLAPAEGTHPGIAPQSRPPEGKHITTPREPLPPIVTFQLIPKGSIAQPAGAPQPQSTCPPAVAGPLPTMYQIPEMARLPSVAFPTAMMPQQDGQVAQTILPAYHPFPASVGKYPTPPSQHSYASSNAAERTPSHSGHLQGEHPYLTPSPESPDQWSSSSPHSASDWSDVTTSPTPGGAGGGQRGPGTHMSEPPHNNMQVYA
SMILES,composite z-score [1],composite z-score [2],composite z-score [3],composite z-score [4],composite z-score [5],composite z-score [6],composite z-score [7],z-score [8],composite z-score [9],composite z-score [10]
O=C1O[C@@H](c2ccccc2)[C@@H](c2ccccc2)N2[C@@H](c3ccccc3OCCO)[C@]3(C(=O)Nc4ccc(C#CCCO)cc43)[C@@H](C(=O)Nc3nc4ccccc4s3)[C@H]12,-0.0348,0.74,-0.0165,1.07,1.36,1.5,1.3,-2.4 (inactive),0.73,0.28
CCOC(=O)C[C@H]1[C@H](OC(=O)c2ccc(-c3ccccc3)cc2)[C@@H](NC(=O)c2ccc3ccccc3n2)c2cc(OCCCO)ccc2N1C(=O)c1ccccc1,-0.497,0.482,-0.0996,0.618,1.01,0.464,0.857,-0.561 (inactive),0.579,0.113
COCCOC(=O)N1C(=O)[C@@]2(c3cc(C#CC4=CCCCC4)ccc31)[C@H](c1ccccc1OCCO)N1[C@H](c3ccccc3)[C@H](c3ccccc3)OC(=O)[C@H]1[C@@H]2C(=O)N1CCc2cc(OC)c(OC)cc2C1,-0.516,0.433,0.0571,0.515,1.18,0.319,1.07,-0.202 (inactive),0.401,-0.521
C=C(C(=O)CC[C@H](OC(=O)c1cccnc1)c1ccc(CO)o1)C(C)C,-0.201,0.674,-0.0415,0.467,0.355,0.904,1.25,0.0619 (inactive),0.28,-0.121
CCCCN1CC=CC23O[C@@H]4/C=C\CCC(C)OC(=O)C4[C@H]2C(=O)N(CCCCCCO)[C@@H]3C1=O (stereo not given in full),0.666,0.345,-0.0712,0.867,-0.625,0.272,1.59,0.189 (inactive),-0.213,-0.119
CCOC(=O)C[C@H]1[C@H](OC(=O)c2ccc(-c3ccccc3)cc2)[C@@H](NC(=O)c2ccc3ccccc3c2)c2cc(OCCCO)ccc2N1C(=O)c1ccc2ccccc2n1,-0.0093,0.0135,-0.06,0.398,0.676,0.706,0.15,0.247 (inactive),0.426,0.154
CC(C)C(O)C1C=CC2C(=O)N(C)C(=O)C2N1Nc1ccccc1 (stereo not given),0.383,0.681,0.364,0.914,1.69,1.19,1.37,2.73 (inactive),1.35,0.67
CC(=O)NCCCC[C@@H]1NC(=O)[C@@H]2C[C@H](C(=O)O)[C@H](c3ccc(O)cc3)N2C1=O,0.736,-1.54,-0.174,-1.07,-1.09,0.78,1.42,0.785 (inactive),-0.765,-0.372
